Assay [1] can be described thus: EMT-state selective cytotoxicity in co-culture – imaging, PC-3E GFP, TEM4-18 mCherry, primary screen (AID 1345086;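 active = compounds killing one labelled cell type while sparing the other, by normalised counts and ratio limits, not self-fluorescent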;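 as to all read-outs here: cells exposed to compound for 72 h before imaging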;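 as to red/green cell ratio (normalised): normalised mesenchymal count divided by normalised epithelial count so high means epithelial killing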). The settings on record: PC-3E GFP / TEM4-18 mCherry co-culture, imaging cell counts, at 1 µM; for red/green cell ratio (normalised): actives lie on both sides.
Assay [2] deals with Aerobactin synthetase IucA (Klebsiella pneumoniae hvKP1). The assay can be described thus: IucA enzyme inhibition, primary screen, biochemical, Spectrum library (AID 1346200).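 Also: 100% = wells without compound and 0% = wells lacking enzyme.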 The settings on record: malachite green pyrophosphate, A620, at 8 µM, stronger effect = lower value.
Assay [3] in a line: viability loss with induced miR-34 in A549 – imaging, A549 dox-inducible miR-34, nuclei and caspase counts, primary screen (AID 1347080;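 active = compounds whose cell count with miR-34 switched on is under 0.7 times the count with it off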). Conditions: A549 miR-34 inducible, Hoechst nuclei count, 48 h.
Assay [4] is described as follows: P. berghei load reduction in hepatocytes – cell-based, HepG2, luciferase luminescence, HepG2 viability, primary screen (AID 624349; in the data active = parasite load remaining mostly below about 12%, no sharp cut-off; inactive = mostly above about 10%;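 also: 100% = mean of DMSO negative control wells on the same plate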). Conditions: P. berghei liver stage in HepG2, luciferase luminescence, concentration not given here; parasite load remaining: stronger effect = lower value; viability: measured here: HepG2 viability without parasites.
[5] abbreviates: measured here: epithelial PC-3E GFP cell survival.
[6] abbreviates: measured here: mesenchymal TEM4-18 mCherry cell survival.
The mark [7] stands for this setting: measured here: relative caspase fold change +Dox/-Dox.
Where [8] appears, read: measured here: total cells with miR-34 induction, stronger effect = lower value.
Where [9] appears, read: measured here: total cells without miR-34 induction.

Results on 13 compounds are retold here after PubChem BioAssay.

Molecules are shown by their SMILES. Where “and” joins values, the source holds several entries; their conditions need not be identical. Identical values can stand only once. Calls of active or inactive are those of the source. Unless noted, no rule for the calls is given here.

The viability is a read-out of living cells in per cent, often relative to untreated cells.

For the compound `CC1=CC(=O)c2c(O)cccc2C1=O`, in assay [1], the red/green cell ratio (normalised) is 0.13 (inactive). Further, the normalised cell number came to 0.08 in assay [1] (setting [5]) and 0.01 in assay [1] (setting [6]). In addition, the activity remaining in assay [2] is 112% (inactive).

Turning to `C[C@H]1C[C@@H](O)[C@]2(O)[C@@]13CC(=O)OC[C@@]2(C)[C@](C)(O)C(=O)C3`, the red/green cell ratio (normalised) in assay [1] was 1.18 (inactive). In addition, the normalised cell number amounted to 0.96 in assay [1] (setting [5]) and 1.13 in assay [1] (setting [6]). In assay [2], the activity remaining is 127% (inactive).

In the case of `CN1C2C[C@H](OC(=O)[C@H](CO)c3ccccc3)C[C@H]1[C@@H](O)C2`, the red/green cell ratio (normalised) in assay [1] is 0.94 (inactive). Also, the results for the normalised cell number in assay [1] (setting [5]) and in assay [1] (setting [6]) were 1.1 and 1.03, respectively. Further, the activity remaining in assay [2] was 109% (inactive). Also, the fold change is 0.908 (inactive) in assay [3] (stronger effect = lower value) and 0.859 in assay [3] (setting [7]). For the same compound, the results for the cell count in assay [3] (setting [8]) and in assay [3] (setting [9]) were 8730 and 9620, respectively.

`C[C@H]1OC(O[C@H]2[C@@H](O)CC(O[C@H]3[C@@H](O)C[C@H](O[C@H]4CC[C@]5(C)C6CC[C@]7(C)[C@@H](C8=CC(=O)OC8)[C@@H](O)C[C@]7(O)[C@@H]6CC[C@@H]5C4)O[C@@H]3C)O[C@@H]2C)C[C@H](O)C1O` (stereo partly specified): the red/green cell ratio (normalised) in assay [1] is 0.34 (inactive). The normalised cell number in assay [1] (setting [5]) was 0.21; in assay [1] (setting [6]) it was 0.07. Besides, in assay [2], the activity remaining is 115% (inactive).

As for `CC(CO)NC(=O)C1C=C2c3cccc4[nH]cc(c34)C[C@H]2N(C)C1` (stereo partly specified), the parasite load remaining in assay [4] is 81.6% (inactive) and 59.7% (inactive). In addition, the viability in assay [4] is 72.8% and 111%. Moreover, the red/green cell ratio (normalised) in assay [1] was 1.15 (inactive). Also, the normalised cell number in assay [1] (setting [5]) worked out at 0.77; in assay [1] (setting [6]), 0.88. Further, the activity remaining in assay [2] was 98.2% (inactive). The figures for the fold change in assay [3] (stronger effect = lower value) and in assay [3] (setting [7]) were 0.895 (inactive) and 3.49, respectively. In addition, the cell count amounted to 11100 in assay [3] (setting [8]) and 12400 in assay [3] (setting [9]).

In the case of `CCC(=O)O[C@H]1CCC2C3CCC4=CC(=O)CC[C@]4(C)C3CC[C@@]21C` (stereo partly specified), in assay [4], the parasite load remaining was 54.4% (inactive). Moreover, in assay [4], the viability is 99.7%. Besides, the red/green cell ratio (normalised) in assay [1] is 1.2 (inactive). Further, the normalised cell number was 1.23 in assay [1] (setting [5]) and 1.48 in assay [1] (setting [6]). In addition, the activity remaining in assay [2] is 108% (inactive). The figures for the fold change in assay [3] (stronger effect = lower value) and in assay [3] (setting [7]) were 0.927 (inactive) and 4.54, respectively. Moreover, the cell count was found to be 10500 in assay [3] (setting [8]) and 11300 in assay [3] (setting [9]).

Regarding `Cc1c(O)c(O)cc2c1CC=C1[C@@]2(C)CC[C@@]2(C)C3C[C@](C)(C(=O)O)CC[C@]3(C)CC[C@]12C` (stereo partly specified), the red/green cell ratio (normalised) in assay [1] is 0.65 (inactive). Further, the values for the normalised cell number in assay [1] (setting [5]) and in assay [1] (setting [6]) were 0.64 and 0.41, respectively. In assay [2], the activity remaining was 103% (inactive).

For `CC(C)C[C@@H](CN)CC(=O)O`, in assay [4], the parasite load remaining was 133% (inactive) and 53% (inactive). The viability in assay [4] was 88.1% and 116%. For the same compound, the red/green cell ratio (normalised) in assay [1] was 1.06 (inactive). Further, the normalised cell number stood at 1.2 in assay [1] (setting [5]) and 1.27 in assay [1] (setting [6]). For the same compound, in assay [2], the activity remaining was 121% (inactive). Besides, the fold change was 0.933 (inactive) in assay [3] (stronger effect = lower value) and 3.45 in assay [3] (setting [7]). Further, the cell count in assay [3] (setting [8]) was 12300; in assay [3] (setting [9]), 13200.

Turning to `COc1cccc([C@]2(O)CCCC[C@H]2CN(C)C)c1`, the red/green cell ratio (normalised) in assay [1] is 1.34 (inactive). Further, the normalised cell number was 1.13 in assay [1] (setting [5]) and 1.5 in assay [1] (setting [6]). Moreover, the activity remaining in assay [2] was 98.7% (inactive). Also, the fold change in assay [3] (stronger effect = lower value) is 0.9 (inactive); in assay [3] (setting [7]), 6.33. In addition, the cell count in assay [3] (setting [8]) was determined as 11600; in assay [3] (setting [9]), 12900.

As to `C=CCN1CC[C@]23c4c5ccc(O)c4OC2C(=O)CC[C@@]3(O)[C@H]1C5` (stereo partly specified), in assay [4], the parasite load remaining is 96.1% (inactive) and 54.5% (inactive). Moreover, in assay [4], the viability was 79.4% and 88.1%. The red/green cell ratio (normalised) in assay [1] is 1.09 (inactive). Also, the normalised cell number in assay [1] (setting [5]) came out at 1.09; in assay [1] (setting [6]), 1.19. Besides, in assay [2], the activity remaining is 92.9% (inactive). Also, the fold change in assay [3] (stronger effect = lower value) was 0.923 (inactive); in assay [3] (setting [7]), 2.03. Moreover, the cell count in assay [3] (setting [8]) was found to be 11800; in assay [3] (setting [9]), 12800.

On to `C=C[C@H]1CN2CC[C@H]1C[C@@H]2[C@@H](OC(=O)OCC)c1ccnc2ccc(OC)cc12`, for which the parasite load remaining in assay [4] was 53% (inactive). The viability in assay [4] stood at 91.4%. In addition, the red/green cell ratio (normalised) in assay [1] was 1.15 (inactive). Further, the normalised cell number was 0.67 in assay [1] (setting [5]) and 0.77 in assay [1] (setting [6]). In assay [2], the activity remaining was 98.2% (inactive). In addition, the fold change is 0.94 (inactive) in assay [3] (stronger effect = lower value) and 1.23 in assay [3] (setting [7]). The cell count in assay [3] (setting [8]) worked out at 11100; in assay [3] (setting [9]) it was 11800.

In the case of `C[C@]12CCC(=O)C=C1C=CC1C2CC[C@@]2(C)C1CC[C@@]2(O)CCC(=O)O` (stereo partly specified), the parasite load remaining in assay [4] was 99.8% (inactive) and 46.1% (inactive). For the same compound, the viability in assay [4] was 62.7% and 93.1%. Also, the red/green cell ratio (normalised) in assay [1] is 1.24 (inactive). The normalised cell number was determined as 0.95 in assay [1] (setting [5]) and 1.17 in assay [1] (setting [6]). In addition, the activity remaining in assay [2] was 110% (inactive). Besides, the fold change in assay [3] (stronger effect = lower value) is 0.912 (inactive); in assay [3] (setting [7]) it was 3.05. Moreover, the cell count was determined as 12000 in assay [3] (setting [8]) and 13100 in assay [3] (setting [9]).

On to `C[C@@H]1CC(Cl)CC[C@H]1C(=O)OC(C)(C)C` (stereo partly specified), for which the red/green cell ratio (normalised) in assay [1] was 1.02 (inactive). The normalised cell number in assay [1] (setting [5]) was 1.09; in assay [1] (setting [6]) it was 1.12. Further, the activity remaining in assay [2] was 119% (inactive).
